Values joined by “and” are separate entries in the source; they are usually repeats but may differ in a detail not shown here. Equal entries are not always repeated. Structures can show the parent of a compound that is named as a salt.
Key:
Test in all cases: cell viability relative to vehicle control; higher = less cytotoxic
Conditions in all cases: 10 µM
[1] = tested on: K562
In short: (§1)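 CRISPR-edited mutant clones and isogenic wild-type clones from four leukaemia lines were screened against Selleck bioactive, kinase and epigenetic probe libraries, with identity-inconsistent compounds excluded. Each compound was acoustically dispensed at a single 10 µM dose into 384-well plates holding 2000 cells in 50 µL medium per well. After 48 h the supernatant was removed and CellTiter-Glo luminescence was read. Viability was expressed as percent of the on-plate vehicle control and analysed in Genedata Screener.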

[2] = tested on: MARIMO
In short: as §1

[3] = tested on: MOLM14
In short: as §1

[4] = tested on: OCI-AML2
In short: as §1

SMILES | cell viability ([1]; SRSF2 genotype: SRSF2 P95H/wt) | cell viability ([1]; SRSF2 genotype: SRSF2 wt/wt) | cell viability ([2]; SRSF2 genotype: SRSF2 P95H/wt) | cell viability ([2]; SRSF2 genotype: SRSF2 wt/wt) | cell viability ([3]; SRSF2 genotype: SRSF2 P95H/wt) | cell viability ([3]; SRSF2 genotype: SRSF2 wt/wt) | cell viability ([4]; SRSF2 genotype: P95H/wt) | cell viability ([4]; SRSF2 genotype: wt/wt)
Cc1ncc(COP(=O)(O)O)c(C=O)c1O [Pyridoxal phosphate] | 103% and 104% | 105% | 100% | 106% | 100% | 106% | 103% | 110%
CS(=O)(=O)OCCCCOS(C)(=O)=O [Busulfan (Myleran, Busulfex)] | 103% and 108% | 98.6% | 99.6% | 107% | 102% | 106% | 88.6% | 102%
C[C@]12C=CC(=O)C=C1CC[C@H]1[C@@H]3C[C@@H](O)[C@](O)(C(=O)CO)[C@@]3(C)C[C@H](O)[C@@]12F [Triamcinolone (Aristocort)] | 107% | 106% | 100% | 108% | 107% | 98.3% | 110% | 122%
C=CCc1cccc(/C=N/NC(=O)CN2CCN(Cc3ccccc3)CC2)c1O | 70.5% and 67% | 65.4% | 25.7% | 31.6% | 12.3% | 8.85% | 19.2% | 19.7%
Cc1nn(C)c2nc(NNC(=O)Nc3cc(Cl)nc(Cl)c3)cc(C(C)C)c12 | 70.7% and 79.6% | 70% | 82.1% | 61.8% | 83% | 83.8% | 50.5% | 55.4%
COc1ccccc1OCC(O)CN1CCN(CC(=O)Nc2c(C)cccc2C)CC1 (configuration not stated) [Ranolazine dihydrochloride] | 92.7% and 97.6% | 101% | 96.7% | 103% | 98.8% | 100% | 102% | 111%
CC(=O)Nc1cccc2c1c(Sc1ccc(Cl)cc1)c(C)n2CC(=O)O | 108% and 110% | 100% | 108% | 112% | 105% | 106% | 101% | 108%
CC(C)(C)C(=O)Nc1ccc2c(c1)C(=O)C(=O)c1ccccc1-2 [SF1670 (PTEN inhibitor)] | 84.3% and 70.9% | 56.8% | 2.56% | 70.5% | 88.4% | 39.2% | 65.8% | 76.2%
CC(=O)OCC1=C(C(=O)O)N2C(=O)C(NC(=O)CSC(=NC(C)C)NC(C)C)C2SC1 (configuration not stated) [Cefathiamidine] | 103% and 98.2% | 103% | 103% | 110% | 96.1% | 104% | 102% | 113%
O=C(O)c1ccc(C=C2SC(=S)N(c3cccc(C(F)(F)F)c3)C2=O)cc1 | 94.1% and 97.2% | 95.1% | 94.3% | 105% | 90.2% | 99.7% | 95.5% | 97.9%
O=C(O)CSc1nnc(Br)n1-c1ccc(C2CC2)c2ccccc12 [Lesinurad] | 98.3% and 93.5% | 97.5% | 95.1% | 108% | 98.7% | 101% | 96.9% | 100%
O=C(O)c1cc(/N=N/c2ccc(S(=O)(=O)Nc3ccccn3)cc2)ccc1O [Sulfasalazine (Azulfidine)] | 99% and 96.4% | 94.4% | 96.3% | 101% | 93.7% | 98.9% | 96.4% | 103%
CCCOC(=O)c1cc(O)c(O)c(O)c1 [Propyl gallate] | 96.2% and 91% | 94.7% | 81.8% | 99.1% | 97.6% | 106% | 98.2% | 97.5%
CN(C)c1ccc2c(c1)Sc1cc(N(C)C)ccc1N2 [TRx0237 (LMTX) mesylate] | 35.5% and 35.7% | 20.9% | 20.4% | 18.9% | 5.72% | 2.96% | 6.33% | 10.7%
C[C@H]1CNC(=O)c2cnn3ccc(nc23)N[C@H](C)c2cc(F)ccc2O1 | 14.4% and 36.7% | 18% | 48.6% | 51.6% | 9.21% | 5.47% | 8.06% | 19.4%
COc1ccc(Cn2ccc3ccc(C(=O)NO)cc32)cc1 | 91.2% and 87.7% | 84.4% | 65.9% | 75.9% | 84.1% | 81.6% | 69.3% | 75.5%
COc1cc(C(=O)NC2CCCNC2)cc(OC)c1OC (configuration not stated) [Troxipide] | 98.2% and 99.3% | 101% | 102% | 106% | 103% | 100% | 99.7% | 105%
Cc1ccc(-c2nn(C(C)(C)C)c3ncnc(N)c23)cc1 | 64.5% and 82.4% | 63.5% | 99.2% | 102% | 58.6% | 85.9% | 82% | 78.6%
Nc1nc(-c2nn(Cc3ccccc3F)c3ncccc23)ncc1C1CC1 | 110% and 114% | 95.3% | 103% | 101% | 104% | 104% | 83.9% | 86.4%
NCCOc1ccc(Cl)cc1C(=O)Nc1ccc([N+](=O)[O-])cc1Cl | 29.7% and 24.1% | 23.4% | 35.4% | 37.5% | 21.3% | 14.6% | 4.88% | 14.7%
CS(=O)(=O)c1ccc(C(=O)Nc2ccc(Cl)c(-c3ccccn3)c2)c(Cl)c1 [Vismodegib (GDC-0449)] | 93.4% and 96.9% | 96.7% | 101% | 104% | 103% | 104% | 96% | 92.9%
O=C1OC(COc2ccccc2[N+](=O)[O-])CC1Cc1ccccc1 (configuration not stated) | 95.1% and 98.1% | 101% | 93.5% | 103% | 108% | 106% | 117% | 103%

SMILES | cell viability ([1]; SRSF2 genotype: SRSF2 P95H/wt) | cell viability ([1]; SRSF2 genotype: SRSF2 wt/wt) | cell viability ([2]; SRSF2 genotype: SRSF2 P95H/wt) | cell viability ([2]; SRSF2 genotype: SRSF2 wt/wt) | cell viability ([3]; SRSF2 genotype: SRSF2 P95H/wt) | cell viability ([3]; SRSF2 genotype: SRSF2 wt/wt) | cell viability ([4]; SRSF2 genotype: P95H/wt) | cell viability ([4]; SRSF2 genotype: wt/wt)
CNS(=O)(=O)Nc1nccc(Cc2c(C)c3ccc(Oc4ncccn4)cc3oc2=O)c1F | 59.5% and 66.4% | 72.2% | 36% | 36.9% | 44.7% | 30.6% | 37.6% | 40.4%
CC(C)C1=CC2=CC[C@@H]3[C@](C)(CCC[C@@]3(C)C(=O)O)[C@H]2CC1 [Abietic Acid] | 113% and 104% | 98.8% | 105% | 115% | 99.5% | 105% | 90.9% | 95.5%
CC1=C(C(=O)OC(C)C)C(c2cccc([N+](=O)[O-])c2)C(C(=O)OC2CN(C(c3ccccc3)c3ccccc3)C2)=C(N)N1 (configuration not stated) [Azelnidipine] | 74.3% and 58.4% | 58.8% | 58.1% | 80.1% | 82.1% | 82.3% | 71.3% | 58%
O=C(CCCCCCC(=O)N/N=C/c1ccc(N(c2ccccc2)c2ccccc2)cc1)NO | 38.5% and 60.9% | 54.6% | 65.8% | 18.7% | 1.58% | 1.31% | 0.64% | 1.98%
CCCCC(=O)OCC(=O)[C@H]1[C@H](C)C[C@H]2[C@@H]3C[C@H](F)C4=CC(=O)C=C[C@]4(C)[C@@]3(F)[C@@H](O)C[C@@]21C [Diflucortolone valerate] | 96.5% and 92.7% | 104% | 95.1% | 98.2% | 92% | 96% | 99.4% | 118%
Clc1cccc(CN=C2Nc3ccccc3NC23CCNCC3)c1 [Liproxstatin-1] | 68.8% and 75.6% | 70% | 73% | 70.1% | 68.9% | 80.1% | 93.5% | 71.5%
Cc1ccc(NC(=O)c2ccc(CN3CCN(C)CC3)cc2)cc1Nc1nccc(-c2cccnc2)n1 [Imatinib (STI571)] | 12.8% and 26.4% | 16.5% | 101% | 103% | 85% | 95% | 82.6% | 72.3%
CN(C)C(=O)/C(C#N)=C/c1ccc(-c2nc3cnc4[nH]ccc4c3n2C2CCCCC2)o1 | 99.3% and 98.8% | 98.6% | 80.9% | 89.3% | 49.5% | 71% | 71.5% | 71.5%
C/C=C(/C)C(=O)O[C@H]1[C@@H](OC(=O)CC(C)C)c2c(ccc3ccc(=O)oc23)OC1(C)C [Praeruptorin E] | 65.9% and 77.1% | 79% | 57.4% | 53.9% | 69.4% | 76.3% | 25.6% | 52.9%
Cc1cc(SCc2sc(-c3ccc(C(F)(F)F)cc3)nc2C)ccc1OCC(=O)O | 102% and 95.2% | 96.7% | 92% | 103% | 87.6% | 97.3% | 90.4% | 95.4%
CO[C@H]1/C=C/O[C@@]2(C)Oc3c(C)c(O)c4c(O)c(cc(O)c4c3C2=O)NC(=O)/C(C)=C\C=C\[C@H](C)[C@H](O)[C@@H](C)[C@@H](O)[C@@H](C)[C@H](OC(C)=O)[C@@H]1C [Rifamycin sodium salt] | 35.1% and 16.3% | 13% | 4.5% | 7.05% | 0.49% | 0.44% | 0.38% | 0.42%
NC(=O)N1c2ccccc2CC(=O)c2ccccc21 [Oxcarbazepine] | 89% and 97.3% | 94.8% | 85.3% | 99.1% | 73.4% | 92.3% | 86% | 86.9%
CCCCCCCCCCCCCCCCCCCCCCCCCCCCO [1-Octacosanol] | 107% and 110% | 98.7% | 109% | 106% | 100% | 106% | 96.2% | 108%
COc1cc2c(=O)c(-c3ccc(O)cc3)coc2cc1O[C@@H]1O[C@H](CO)[C@@H](O)[C@H](O)[C@H]1O [Glycitin] | 98% and 97.4% | 101% | 95.2% | 103% | 97.1% | 103% | 89.3% | 87%
COC(=O)Nc1nc2cc([S+]([O-])c3ccccc3)ccc2[nH]1 (configuration not stated) [Oxfendazole] | 50.5% and 57.7% | 58.5% | 55.2% | 49.4% | 70.5% | 70.4% | 80% | 78%
COc1cc(CCc2cc(NC(=O)c3ccc(N4CC(C)NC(C)C4)cc3)n[nH]2)cc(OC)c1 (configuration not stated) | 68.8% and 79.7% | 59.6% | 46% | 42.1% | 14.4% | 21.5% | 8.06% | 17.9%
COc1ccc(CC(=O)Nc2nc3c(s2)CCc2ccccc2-3)cc1OC | 70.4% and 68.1% | 68.3% | 45.1% | 26.8% | 65.1% | 76.5% | 27.9% | 34.9%
COC(=O)c1ccc(O)c(OC)c1 [Methyl Vanillate] | 101% and 96.9% | 102% | 90.7% | 104% | 103% | 103% | 95.2% | 107%
CO[C@H]1/C=C/O[C@@]2(C)Oc3c(C)c(O)c4c(O)c(c5c(nc6cc(C)ccn65)c4c3C2=O)NC(=O)/C(C)=C\C=C\[C@H](C)[C@H](O)[C@@H](C)[C@@H](O)[C@@H](C)[C@H](OC(C)=O)[C@@H]1C [Rifaximin (Xifaxan)] | 97.9% and 106% | 98.1% | 103% | 107% | 105% | 101% | 111% | 98.7%
C[C@@H](NCCCc1cccc(C(F)(F)F)c1)c1cccc2ccccc12 [AMG-073 HCl (Cinacalcet hydrochloride)] | 21.9% and 38.4% | 19.4% | 57.1% | 50.4% | 27% | 24.2% | 1.48% | 10.2%
Cc1cc(O)c(C(=O)CCC(C)C)c(=O)o1 [Pogostone] | 104% and 98.3% | 101% | 95.7% | 106% | 96.5% | 99.5% | 95.9% | 99.5%
O=C(NCc1ccc(Oc2ccccc2)cc1)c1nc(-c2cc(Br)c(O)c(Br)c2)no1 | 77.6% and 72% | 66.7% | 80.5% | 91.8% | 59.8% | 84.5% | 88.4% | 81.9%
